From PubChem
Giardia kill: kills Giardia lamblia; Giardia lamblia trophozoite viability; activity change, % at 7.66 µM, hits read low; hit rate 0.15% among 340,000; in the data active = activity change below about -80%; inconclusive = between about -30% and that limit;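 note: parasites exposed to compound for two days anaerobically before the ATP read; % is set by controls: 0 for no effect and ±100 for the full control effect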
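Killing of trophozoites was scored by loss of ATP luminescence after a 48 hrs anaerobic exposure to compounds at 37 deg C, using 100 cells per well.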
Vif-A3F inh: inhibitors of Vif-A3F interaction. HeLa A3F-eYFP + Vif (tagged APOBEC3F with the HIV-1 protein that degrades it), YFP fluorescence increase. Potency, µM (titrated, usually from 46.1 µM), for the others: at the highest dose activity, negative = active. hit rate 0.2% among 390,000; note: potency is the fitted concentration of half-maximal effect; % of control where 0% means no effect; nearly all actives have a fitted effect of over 65% in size
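HeLa cells stably expressing A3F-eYFP plus Vif, plated and incubated overnight at 37 deg C, then exposed to compounds overnight at 37 deg C. Blocked degradation read as raised yellow fluorescence (Ex 488/Em 500-530).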
Vif-A3G inh: inhibitors of Vif-APOBEC3G interaction. Potency, µM (highest dose often 46.1 µM), for inactives: top-dose activity, negative = active, actives largely listed as inhibitors. Q9HC16. hit rate 0.076% among 410,000. HeLa A3G-eYFP + Vif (tagged APOBEC3G with the HIV-1 protein that degrades it), YFP fluorescence, overnight; note: potency is the fitted concentration of half-maximal effect; % is set by controls: 0 for no effect and ±100 for the full control effect; nearly all actives have a fitted effect of over 60% in size
Target sequence (Q9HC16 whole entry, looked up): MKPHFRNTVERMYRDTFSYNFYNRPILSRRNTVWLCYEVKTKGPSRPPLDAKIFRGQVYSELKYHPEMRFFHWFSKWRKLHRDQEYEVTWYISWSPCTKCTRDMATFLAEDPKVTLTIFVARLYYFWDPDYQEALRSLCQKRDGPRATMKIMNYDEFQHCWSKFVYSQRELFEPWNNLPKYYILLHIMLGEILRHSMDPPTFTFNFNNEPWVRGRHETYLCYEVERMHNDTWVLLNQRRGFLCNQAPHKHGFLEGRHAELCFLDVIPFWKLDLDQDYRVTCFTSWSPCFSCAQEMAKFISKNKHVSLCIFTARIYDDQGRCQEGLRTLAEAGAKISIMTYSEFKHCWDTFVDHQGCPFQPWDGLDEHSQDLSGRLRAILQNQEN
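HeLa cells stably expressing Vif and C-terminally eYFP-tagged A3G, seeded overnight at 37 deg C, then exposed to compound by pintool overnight at 37 deg C. Rise in yellow fluorescence (Ex 488/Em 500-530, Acumen) marks blocked Vif-driven A3G degradation.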
MCF10A rereplic: induces DNA re-replication in MCF 10a normal breast cells | MCF 10A DNA re-replication, Hoechst nuclear intensity, 48 h | Potency, µM (titrated, usually from 46.1 µM), without a hit: top-dose activity, positive = re-replication, most hits filed as activators | hit rate 2.9% among 350,000 | AID 624296; note: potency is the fitted concentration of half-maximal effect; % of control where 0% means no effect; nearly all actives have a fitted effect of over 50% in size
IL1B secr inh: inhibitors of inflammasome signaling (IL-1 beta secretion). THP-1 LPS/ATP IL-1B secretion, AlphaLISA, 16 h; hits give low values. activity change, % at 57.5 µM. hit rate 4.7% among 360,000. AID 743279; in the data active = activity change below about -50%; inconclusive = mostly about -30% to -49%; note: % is set by controls: 0 for no effect and ±100 for the full control effect
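Secreted IL-1B measured by AlphaLISA bead assay after 16 h compound exposure of THP-1 cells; compounds (final up to 57.5 uM) added 1 h before LPS (250 ng/mL) and ATP (1.25 mM) stimulation; lower signal means less secretion.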
SW480 rerep: inducers of DNA re-replication in SW480 colon cancer cells. SW480 DNA re-replication, Hoechst DNA content imaging, 48 h. Potency, µM (titrated, usually from 46.1 µM), without a hit: at the highest dose re-replication activation, usual class: activators. hit rate 1.8% among 340,000. AID 624297; note: potency is the fitted concentration of half-maximal effect; % of control where 0% means no effect; nearly all actives have a fitted effect of over 55% in size
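Per well, 250 cells were exposed to pinned compound for 48 hr. Nuclear DNA was visualised with Hoechst (40 min, 37 C) and total object intensity recorded by fluorescence scanning.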
Starred values were filed as active, the others as inactive; ? = inconclusive; . = no result given. Rows were chosen to be rich in hits. Some 6.9% of all compounds tested hit in one or more screens of this group. Unless noted, calls come from the whole dose curve; as a rule, active = well fitted curve in the direction sought with a large enough effect; inconclusive = small, poorly fitted or top-dose-only effect, or another doubt; inactive = no such curve, though single readings can be large; an effect the other way counts as inactive or inconclusive.

SMILES	Giardia kill	Vif-A3F inh	Vif-A3G inh	MCF10A rereplic	IL1B secr inh	SW480 rerep
Cc1nnc(SCC(=O)Nc2ccc(Br)cc2)[nH]c1=O	.	8.0%	2.5%	.	.	.
Cc1ccc(C(C)C)c(OCC(=O)Nc2ccc3c(c2)nc(CN2CCCC2)n3C)c1	?	-13.4%	-4.2%	?	-50.4*	10.1%
Cc1cccc(N2CCN(C3(c4ccccc4)C(=O)c4ccccc4C3=O)CC2)c1C	.	-5.0%	-2.7%	.	.	.
COc1cc(C(=O)NC(=S)Nc2ccc(Cl)cn2)cc(OC)c1OC	?	?	0.3%	?	110.4	18.4µM*
CCOC(=O)c1[nH]c(C)c(C(=O)N2CCc3ccccc32)c1C	-2.2	-10.8%	?	0.411µM*	108.3	0.517µM*
COc1ccccc1-c1nnc(C2CCN(C(=O)c3cccc(Cl)c3)CC2)o1	.	2.3%	-1.9%	.	.	.
Cc1cc(C)cc(N(CC(=O)Nc2ccccc2)C2=NC3CS(=O)(=O)CC3S2)c1 (stereo not given)	-17.2	3.2%	-12.8%	?	-94.1*	1.5%
CC(=O)Nc1ccc(NC(=O)c2ncoc2-c2ccco2)cc1	.	-9.3%	-0.4%	.	.	.
CC(C)CC(c1nnnn1CC1CCCO1)N1CCN(c2cccc(Cl)c2)CC1 (stereo not given)	-0.5	-1.3%	-0.1%	?	-4.1	?
COc1ccc(NC(=O)CN2C(=O)C(C)(C)c3cc(S(=O)(=O)N4CCCCC4)ccc32)cc1Cl	.	0.7%	-1.0%	.	.	.
CN1CCN(c2ccccc2NC(=O)c2ccc(-c3ccc(Br)cc3)o2)CC1	3.6	-10.7%	?	4.11µM*	28.6	8.2µM*
COc1ccc(N/C=C(/C(C)=O)c2ccccc2)cc1	-0.8	0.6%	1.0%	0.8%	-84.4*	-8.2%
COc1ccc(Cc2nc3c4c(ncn3n2)Oc2c(ccc3ccccc23)C4c2ccc(OC)c(OC)c2)cc1 (stereo not given)	-7.0	-11.7%	-0.5%	-4.0%	2.0	-1.4%
O=C(Cn1nc(Cc2cccnc2)c2ccccc2c1=O)Nc1cccc(C(F)(F)F)c1	.	-13.4%	0.1%	.	.	.
CCN1C(=O)c2ccccc2Sc2ccc(C(=O)NCCCN(CC(C)C)CC(C)C)cc21	2.3	5.7%	5.8%	18.3%	-64.5*	15.4%
COc1ccc(OCC2c3cc(OC)c(OC)cc3CCN2C(=O)COc2ccc(Cl)cc2Cl)cc1 (stereo not given)	.	5.1%	-3.3%	.	.	.
O=C(O)CNC(=O)C1CCCN1C(=O)CNC(=O)OCc1ccccc1 (stereo not given)	-16.0	12.9%	-1.8%	-12.1%	-3.3	-12.5%
O=C(N/N=C/c1cn(-c2ccccc2)nc1-c1cccnc1)c1ccc(F)cc1	9.0	-1.4%	-3.8%	3.26µM*	?	2.7%
CN(C)c1cc(Nc2ccc(O)cc2)c([N+](=O)[O-])c2nonc12	-4.8	0.7%	0.4%	-1.1%	8.4	5.3%
CCN1/C(=C\c2ccc3cc(C)ccc3[n+]2CC)Sc2cc(C)c(C)cc21	-11.0	?	14.8%	?	-59.5*	1.5%
COc1cc(/C=C2\SC(=S)NC2=O)ccc1OS(=O)(=O)c1ccccc1	.	.	.	?	.	-4.4%
COc1cc(C(=O)OC2CC3CCC2(C)C3(C)C)ccc1OC(C)=O (stereo not given)	4.3	4.6%	-3.3%	14.6µM*	-8.9	?
CN1CCN(S(=O)(=O)c2ccc(Cc3ccc(S(=O)(=O)N4CCN(C)CC4)cc3)cc2)CC1	-2.3	1.4%	0.2%	20.6µM*	1.5	9.4%
CC(Sc1nc2c([nH]c3ccccc32)c(=O)n1-c1ccccc1)c1ccccc1 (stereo not given)	.	-9.3%	-19.3%	.	.	.
COc1ccccc1CNc1nc(NC(C)C)nc2cc(-c3ccccc3)sc12	.	.	-23.9%	.	-114.7*	.
N=C1C(c2nc3ccccc3s2)=C(O)CN1Cc1ccccc1	12.0	2.5%	-32.3%	5.17µM*	-0.1	?
COc1ccccc1C(CCNCc1ccccc1)c1ccc(OC(C)C)cc1 (stereo not given)	9.4	0.2%	-6.0%	18.4µM*	-88.6*	?
